Screening data as filed in PubChem BioAssay.
The list is not random: actives were taken first. Their share in the collection is about 1.5%.
ABHD5-PLIN5 inh = ABHD5-PLIN5 protein interaction inhibition. inhibition, % at 4 µM. AID 602281. Split G. princeps luciferase complementation, luminescence, 4 h. Q00G26+Q8WTS1. 360,000 compounds, 0.78% hits;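 active = inhibition above the mean inhibition across every tested compound plus 3 SD, cut at about 22% in these data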;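 note: 0% = DMSO only wells and the 100% control is not disclosed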
TLR9-MyD88 inh = inhibitors of human TLR9-MyD88 binding. CHO BLA complementation TLR9-MyD88, CCF4 FRET ratio. inhibition, % at 4.98 µM. 340,000 compounds, 0.21% hits. AID 504734;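 active = inhibition above the mean over all tested compounds plus 3 SD, cut at about 21% in these data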;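 note: 0% = DMSO only wells and 100% = clavulanate BLA inhibitor control wells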
NOD2 RIPK2 PPI = inhibitors of human NOD2-RIPK2 interaction; O43353; CHO BLA complementation NOD2-RIPK2, CCF4 ratio; inhibition, % at 4.98 µM; 360,000 compounds, 0.38% hits; in the data active = inhibition above about 21%;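 note: 0% = vehicle only and 100% = reference blocker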
Target sequence (O43353 whole entry, looked up): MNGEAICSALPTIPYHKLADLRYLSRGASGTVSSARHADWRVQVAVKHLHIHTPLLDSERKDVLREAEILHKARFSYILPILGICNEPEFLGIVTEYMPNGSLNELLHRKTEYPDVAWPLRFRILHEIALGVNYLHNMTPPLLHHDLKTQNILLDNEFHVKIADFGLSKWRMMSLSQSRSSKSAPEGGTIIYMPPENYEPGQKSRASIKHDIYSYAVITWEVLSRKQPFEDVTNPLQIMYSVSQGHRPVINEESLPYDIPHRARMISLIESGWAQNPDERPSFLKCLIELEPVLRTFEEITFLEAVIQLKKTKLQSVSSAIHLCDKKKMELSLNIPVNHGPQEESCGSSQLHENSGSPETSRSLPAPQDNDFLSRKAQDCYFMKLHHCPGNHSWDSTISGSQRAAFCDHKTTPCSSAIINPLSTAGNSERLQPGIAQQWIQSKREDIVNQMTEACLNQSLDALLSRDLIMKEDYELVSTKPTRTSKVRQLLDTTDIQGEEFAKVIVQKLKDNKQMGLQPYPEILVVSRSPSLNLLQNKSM
TLR4 MyD88 comp = TLR4-MyD88 interaction inhibition in cells | 200,000 compounds, 0.18% hits | O00206+Q99836 | inhibition, % at 8.4 µM | AID 861 | HeLa CL3-4 TLR4/MyD88 BLA complementation, FRET ratio; in the data active = inhibition above about 25%;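 note: 0% = vehicle and 100% = reference inhibitor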
NTR1 ag = agonists of human neurotensin receptor NTR1. P30989. NTR1-U2OS beta-arrestin-GFP spot imaging, agonist mode. 330,000 compounds, 0.17% hits. activation, % at 20 µM;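 active = activation at or above 40% of the spot to cytoplasm intensity ratio, with at least 20 cells analyzed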;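 note: 0% = DMSO without peptide and 100% = 100 nM NTR1 peptide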
Beta2AR agonist = agonists of human beta-2 adrenergic receptor inducing internalization; P07550; Am2.2-beta2AR cells, FAP receptor internalization, flow cytometry; response, % (test concentration not listed); 340,000 compounds, 0.43% hits;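 active = response above a set limit, near 3 SD of response in nonfluorescent compounds, cut at about 42% in these data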
TLR9-MyD88 cf = confirmation of human TLR9-MyD88 binding inhibitors; shares compounds with TLR9-MyD88 inh; CHO TLR9/MyD88 BLA complementation, CCF4 FRET ratio; inhibition, % at 4.98 µM; 680 compounds, 51% hits;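 active = mean inhibition across three repeats above about 21% taken from the earlier screen, limit read from the data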;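 note: blue over green emission ratio reports constitutive TLR9 MyD88 association via BLA complementation; 0% = DMSO vehicle wells and 100% = clavulanate BLA inhibitor wells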
BLA counter-1 = beta-lactamase reporter inhibition, counter-screen artifact | shares compounds with TLR9-MyD88 inh | CHO-BLA cells, CCF4 FRET ratio, BLA reporter | inhibition, % at 4.98 µM | 680 compounds, 7% hits | AID 540251;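 active = mean inhibition above a 50% cutoff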;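 note: counterscreen of TLR9-MyD88 hits on CMV-driven BLA in CHO-K1 cells; 0% = DMSO alone and 100% = clavulanate blocking BLA; higher means less blue over green ratio so more BLA blockade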
TLR9 CHO tox = counter-screen for TLR9-MyD88 inhibitors: cytotoxicity in CHO cells. shares compounds with TLR9-MyD88 inh. inhibition, % at 4.98 µM. 680 compounds, 39% hits. luminescence; in the data active = inhibition above about 11%
ABHD5 PLIN5 conf = confirmation of human ABHD5-PLIN5 interaction inhibitors; shares compounds with ABHD5-PLIN5 inh; biochemical ABHD5-PLIN5 interaction, luminescence; inhibition, % at 4 µM; 2,200 compounds, 67% hits; AID 651612; in the data active = inhibition above about 23%;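 note: 0% = DMSO vehicle wells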
HNF4 split-luc = counter-screen for ABHD5-PLIN5 inhibitors: HNF4 split-luciferase. shares compounds with ABHD5-PLIN5 inh. HNF4 dimerization, luminescence, biochemical. inhibition, % at 4 µM. 2,200 compounds, 77% hits. AID 651674;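 active = mean inhibition across replicate wells exceeding the computed hit threshold, cut at about 13% in these data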;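 note: light from luciferase halves that rejoin when HNF4 fusion proteins dimerize; 0% = DMSO only wells and the 100% control is not given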
NOD2-RIPK2 conf = NOD2-RIPK2 interaction inhibition confirmed. shares compounds with NOD2 RIPK2 PPI. CHO cells, NOD2-RIPK2 BLA complementation, CCF4 FRET. inhibition, % at 4.98 µM. 1,200 compounds, 70% hits;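 active = mean inhibition across replicates above a set limit taken from the earlier primary screen, cut at about 21% in these data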;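 note: 0% = DMSO-only wells and the high end = clavulanate BLA-blocked wells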
BLA counter-2 = hits BLA reporter in NOD2-RIPK2 inhibitor counterscreen | shares compounds with NOD2 RIPK2 PPI | CHO BLA reporter, CCF4 FRET ratio | inhibition, % at 4.98 µM | 1,200 compounds, 57% hits | AID 624371;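 active = mean inhibition above the low-control mean inhibition plus three low-control SD, cut at about 11% in these data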;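 note: 0% = DMSO only wells and 100% = clavulanate high control wells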
An asterisk follows results filed as active; · = no result shown.

SMILES	ABHD5-PLIN5 inh	TLR9-MyD88 inh	NOD2 RIPK2 PPI	TLR4 MyD88 comp	NTR1 ag	Beta2AR agonist	TLR9-MyD88 cf	BLA counter-1	TLR9 CHO tox	NOD2-RIPK2 conf	BLA counter-2	others
Cc1ccc(/C=C2\Oc3c(ccc(O)c3CN3CCN(CCO)CC3)C2=O)cc1	22.8*	21.9*	27.5*	17.3	-0.5	7.8	10.2	7.9	-1.2	24.1*	28.5*
Cc1ccc(C(=O)N/C(=C/c2ccc(-c3ccc([N+](=O)[O-])cc3)o2)C(=O)NCCCN(C)C)cc1	15.6	41.4*	47.6*	·	-1.1	-91.4	33.2*	28.1	5.5	56.9*	54.6*
CC(C)(C(=O)N1CCC1(C)C(=O)NS(=O)(=O)c1ccccc1Cl)c1ccccc1 (centres undefined)	-7.2	·	-7.9	·	·	·	·	·	·	·	·
Cc1cc2nc(/C=C/c3nc4cc(C)c(C)cc4[nH]3)[nH]c2cc1C	-9.2	40.3*	25.0*	·	·	7.0	30.3*	31.8	-2.0	32.0*	42.6*
O=C1C(=Cc2ccncc2)CCCc2ccccc21	17.8	-5.8	-0.8	·	·	·	·	·	·	·	·
COc1ccccc1CNC(=O)CN1C(=O)c2cccc(N)c2C1=O	10.7	36.5*	30.9*	·	-0.6	-2.5	14.5	19.9	9.8	45.5*	49.3*
COc1ccc(C(=O)Nc2ccc(N3CCOCC3)cc2)cc1S(=O)(=O)N1CCOCC1	-17.0	-3.0	1.7	·	-1.4	0.0	·	·	·	·	·
COC(=O)c1c(-c2ccc(N(C)C)cc2)sc2ccc(OC)cc12	-2.1	28.3*	38.4*	·	9.9	-3.0	34.9*	42.1	2.2	49.0*	66.0*
Cc1ccc(C(=O)Nc2ccc(C(=O)N3CCCCC3C)cc2)cc1 (centres undefined)	9.6	-7.0	-5.7	10.2	1.2	10.2	·	·	·	·	·
Cc1ccc(Cl)cc1-c1cc(C(=O)Nc2ccc(F)cc2)[nH]n1	-15.2	·	-1.7	·	·	·	·	·	·	·	·
CCc1ccc(NC(=O)c2nc(S(=O)(=O)Cc3ccccc3)ncc2Cl)cc1	77.4*	46.9*	96.3*	·	-1.9	52.2*	50.5*	31.2	97.6*	93.6*	39.9*	ABHD5 PLIN5 conf=89.4*;HNF4 split-luc=89.3*
COC12CC(=O)C(C(C)=O)=C(O)C1(C)c1c(O)c(C)c(O)c(C(C)=O)c1O2 (centres undefined)	-3.3	·	-15.3	·	·	·	·	·	·	·	·
Cc1ccc(C2C=C(c3ccccc3)Nc3ncnn32)cc1 (centres undefined)	-6.8	36.7*	47.5*	·	-2.1	-7.5	6.0	5.4	3.0	16.2	17.5*
O=C(NCc1ccccc1)c1cc(C2COCCN2C(=O)C/C=C/c2ccccc2)on1 (centres undefined)	-0.3	·	-13.6	·	·	·	·	·	·	·	·
N#CC(c1ccccc1)c1ccc([N+](=O)[O-])cc1 (centres undefined)	0.0	·	7.6	·	·	·	·	·	·	·	·
CCc1cc2c(=O)c(-c3nc4ccccc4n3C)c(C)oc2c(CN(CC)CC)c1O	3.2	-13.0	-11.7	0.0	3.6	5.4	·	·	·	·	·
COCCNC(=S)Nc1ccc(N2CCOCC2)c(S(=O)(=O)Nc2ccc(Cl)cc2)c1	-3.6	-1.0	-0.4	·	·	·	·	·	·	·	·
O=[N+]([O-])c1ccc(N2N=C(c3ccco3)CC2c2ccccc2)cc1 (centres undefined)	29.0*	38.2*	56.1*	19.9	0.2	-42.8	20.9*	21.7	0.6	49.2*	52.9*	ABHD5 PLIN5 conf=17.0;HNF4 split-luc=24.4*
